The OligoGym collection

These sequences were tested against HSF2 (assay: pooled miR-30 sensor sort-seq; sequence = guide strand). Settings: shRNA.
Note: reference of the scale not given here.

Sequence | sensor-assay potency score (higher = more potent)
TAACTTGTTGCTGTTGTGCATG | -0.847
TTGAACATGAATAAACGTCTTT | 0.178
TAAAACTAGTCCAACTAACTGG | -0.42
TACATCTGCGTAACTATGCAGC | -0.31
TATGCAGCTGAGTAACACCTGA | -0.731
TAAACCTTCAGTCCTACTGTGT | -0.618
TTCCTGTTTTATCTGAACCTTC | -0.752
TTTGAAGATGAAACCTTCCTTT | 0.173
TTAGTTTCTGGAATAACTGGGA | -0.0464
TTCATTGTCATCTTCAACGATG | -0.744
TAAACTGGACAATCTTTCGAAT | -0.594
TTTCTTGCTTTACAATTCCAGA | -1.24

What follows are sequences tested against HSP90AA1 in the same assay as above. Settings: shRNA.

Sequence | sensor-assay potency score (higher = more potent)
TTTCTCTTCTTCATCCTCTGGA | 0.444
TTTGTTGCAACATCTCACGGGA | 0.467
TACAATTTGATGTTGTTCTTTT | -0.348
TTTTTGACCAAATTCTTCCTGA | 0.315
TTATCCATGATGAAAACTCTGC | -0.426
TTGAGTTGTCTCTTAGGGCTTG | 0.45
TTGATCATCCTGTAGATCCTGT | 0.84
TTGCTTTGTTGCAACATCTCAC | 0.536
TACAACTTTAAGCAGAATGTGA | -0.45
TTGATCGATGTACTTTTCCTTA | -0.594
TCGGTTTGACACAACCACCTTT | -0.307
TTCTCCTTCATTCTGGTGCAGT | -0.91

What follows are sequences tested against HSP90B1 in the same assay as above. Settings: shRNA.

Sequence | sensor-assay potency score (higher = more potent)
TTTTGAAGTGACAATAACCTTA | 0.45
TTTCATCGAACTTCACTCCTTC | 0.873
TTCATCGTCAGCTCTGACCGAC | 0.128
TTAAAAACTCGCTTGTCCCAGA | 0.327
TTGCTGAAGAGTCTCGCGGGAA | -0.855
TTTGAAGTGACAATAACCTTAT | -0.631
TTTGTGATGCATTTAATCCATC | -1.31
TATCATTGTATTTATCATCAGC | -0.644
TTCTTGATCATGTCCAGCGTTT | -0.303
TTTATCATCAGCAATCTTCTTG | 0.391
TTTTACATCAAGAATAGTCAGT | 0.0481
TTTTTAACCAACTCTTCTCTGG | -0.121

What follows are sequences tested against HSPA1A in the same assay as above. Settings: shRNA.

Sequence | sensor-assay potency score (higher = more potent)
TTGACACTTGTCCAGCACCTTC | -1.05
ATCTCTGCATGTAGAAACCGGA | -0.989
TCAACATTGCAAACACAGGAAA | -1.05
